Experimental data reported in ChEMBL document CHEMBL1961873, “Compounds: GSK PKIS; Assays: Nanosyn kinase panel” (2012).

What was measured:
[1] = molecular target: T1, Ephrin type-B receptor 2 (Homo sapiens) (UniProt P29323); conditions: at 1 µM
T1 sequence (whole entry): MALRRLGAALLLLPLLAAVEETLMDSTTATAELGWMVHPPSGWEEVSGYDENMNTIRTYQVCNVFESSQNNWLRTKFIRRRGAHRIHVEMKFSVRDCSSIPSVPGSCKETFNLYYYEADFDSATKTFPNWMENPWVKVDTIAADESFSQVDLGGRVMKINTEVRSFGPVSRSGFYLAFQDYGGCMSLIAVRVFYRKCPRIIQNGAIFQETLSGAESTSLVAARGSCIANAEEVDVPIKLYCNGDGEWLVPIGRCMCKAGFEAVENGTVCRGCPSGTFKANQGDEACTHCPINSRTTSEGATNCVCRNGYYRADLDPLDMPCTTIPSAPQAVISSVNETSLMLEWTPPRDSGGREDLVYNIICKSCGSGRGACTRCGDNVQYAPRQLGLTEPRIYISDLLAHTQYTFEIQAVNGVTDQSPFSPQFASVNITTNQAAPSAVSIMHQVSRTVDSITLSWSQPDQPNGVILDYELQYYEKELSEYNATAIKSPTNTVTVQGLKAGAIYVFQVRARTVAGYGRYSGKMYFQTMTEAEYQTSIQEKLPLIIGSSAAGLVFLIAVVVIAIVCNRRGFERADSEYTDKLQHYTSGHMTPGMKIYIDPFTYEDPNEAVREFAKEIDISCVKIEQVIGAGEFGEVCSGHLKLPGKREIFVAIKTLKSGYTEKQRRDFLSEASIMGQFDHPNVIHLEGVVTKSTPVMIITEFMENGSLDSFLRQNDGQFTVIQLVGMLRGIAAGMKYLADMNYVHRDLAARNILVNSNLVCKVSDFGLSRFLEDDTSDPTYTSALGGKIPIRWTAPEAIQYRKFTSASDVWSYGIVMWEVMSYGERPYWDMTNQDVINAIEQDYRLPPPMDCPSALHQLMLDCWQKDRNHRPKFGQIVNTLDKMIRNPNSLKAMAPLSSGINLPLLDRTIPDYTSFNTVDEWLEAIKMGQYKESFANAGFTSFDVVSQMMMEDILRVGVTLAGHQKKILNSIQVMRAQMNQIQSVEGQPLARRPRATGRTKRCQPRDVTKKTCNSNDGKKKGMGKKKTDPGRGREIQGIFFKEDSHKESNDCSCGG

[2] = molecular target: T2, Ephrin type-B receptor 3 (Homo sapiens) (UniProt P54753); conditions: at 0.1 µM
T2 sequence (whole entry): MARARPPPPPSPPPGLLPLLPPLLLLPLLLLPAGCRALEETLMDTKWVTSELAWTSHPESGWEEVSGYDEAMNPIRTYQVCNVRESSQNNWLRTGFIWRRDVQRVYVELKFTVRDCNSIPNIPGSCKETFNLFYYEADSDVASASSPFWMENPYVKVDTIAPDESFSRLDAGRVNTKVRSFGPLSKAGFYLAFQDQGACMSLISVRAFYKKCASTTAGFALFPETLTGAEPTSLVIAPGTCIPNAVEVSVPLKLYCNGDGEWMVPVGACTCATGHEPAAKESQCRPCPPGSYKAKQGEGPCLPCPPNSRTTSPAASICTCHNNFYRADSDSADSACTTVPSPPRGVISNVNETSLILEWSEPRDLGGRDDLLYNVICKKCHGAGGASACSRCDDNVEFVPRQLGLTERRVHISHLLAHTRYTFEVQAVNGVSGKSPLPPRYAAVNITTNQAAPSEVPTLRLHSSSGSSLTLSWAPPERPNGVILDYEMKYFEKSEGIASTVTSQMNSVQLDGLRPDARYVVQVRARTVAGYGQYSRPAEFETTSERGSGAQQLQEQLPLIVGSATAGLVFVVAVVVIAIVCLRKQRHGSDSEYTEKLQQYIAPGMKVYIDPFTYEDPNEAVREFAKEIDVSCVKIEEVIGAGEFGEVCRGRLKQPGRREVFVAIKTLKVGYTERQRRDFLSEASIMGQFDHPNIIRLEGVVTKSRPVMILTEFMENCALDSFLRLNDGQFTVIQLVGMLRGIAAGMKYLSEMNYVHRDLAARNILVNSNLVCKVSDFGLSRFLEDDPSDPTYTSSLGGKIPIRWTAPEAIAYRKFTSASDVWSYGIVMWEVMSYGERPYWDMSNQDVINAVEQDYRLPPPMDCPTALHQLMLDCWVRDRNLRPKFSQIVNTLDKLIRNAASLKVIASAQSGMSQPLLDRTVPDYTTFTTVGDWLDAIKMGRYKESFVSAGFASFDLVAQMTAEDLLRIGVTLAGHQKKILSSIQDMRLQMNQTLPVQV

[3] = molecular target: T2, Ephrin type-B receptor 3 (Homo sapiens); conditions: at 1 µM
[4] = molecular target: T3, Ephrin type-B receptor 4 (Homo sapiens) (UniProt P54760); conditions: at 0.1 µM
T3 sequence (whole entry): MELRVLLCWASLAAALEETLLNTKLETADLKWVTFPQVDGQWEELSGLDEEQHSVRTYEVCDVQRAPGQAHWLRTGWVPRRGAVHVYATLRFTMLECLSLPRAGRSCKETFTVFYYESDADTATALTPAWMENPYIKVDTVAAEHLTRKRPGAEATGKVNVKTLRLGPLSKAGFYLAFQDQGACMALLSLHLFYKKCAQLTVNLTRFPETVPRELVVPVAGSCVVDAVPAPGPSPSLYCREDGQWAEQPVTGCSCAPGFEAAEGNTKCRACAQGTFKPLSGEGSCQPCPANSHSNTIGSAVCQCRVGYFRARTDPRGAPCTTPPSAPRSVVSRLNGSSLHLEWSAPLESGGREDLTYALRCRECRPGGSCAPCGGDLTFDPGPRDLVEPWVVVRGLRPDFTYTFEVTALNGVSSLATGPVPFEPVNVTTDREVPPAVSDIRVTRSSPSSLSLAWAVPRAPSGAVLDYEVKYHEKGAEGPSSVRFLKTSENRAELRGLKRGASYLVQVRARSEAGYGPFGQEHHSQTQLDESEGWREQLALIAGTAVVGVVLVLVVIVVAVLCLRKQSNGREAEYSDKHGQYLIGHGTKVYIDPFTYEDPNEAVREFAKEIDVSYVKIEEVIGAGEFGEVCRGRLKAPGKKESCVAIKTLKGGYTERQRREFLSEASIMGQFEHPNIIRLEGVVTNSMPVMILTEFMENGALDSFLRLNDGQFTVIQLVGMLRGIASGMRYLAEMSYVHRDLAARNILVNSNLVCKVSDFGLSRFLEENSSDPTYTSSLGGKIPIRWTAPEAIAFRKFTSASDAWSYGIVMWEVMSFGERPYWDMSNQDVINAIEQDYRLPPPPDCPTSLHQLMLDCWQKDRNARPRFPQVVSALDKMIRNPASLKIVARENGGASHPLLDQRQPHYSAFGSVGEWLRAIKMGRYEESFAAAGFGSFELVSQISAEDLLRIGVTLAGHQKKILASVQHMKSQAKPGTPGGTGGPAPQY

[5] = molecular target: T3, Ephrin type-B receptor 4 (Homo sapiens); conditions: at 1 µM
[6] = molecular target: Receptor tyrosine-protein kinase erbB-2 (Homo sapiens) (UniProt P04626); conditions: at 0.1 µM
Chain of Receptor tyrosine-protein kinase erbB-2 (Homo sapiens) (P04626 whole entry): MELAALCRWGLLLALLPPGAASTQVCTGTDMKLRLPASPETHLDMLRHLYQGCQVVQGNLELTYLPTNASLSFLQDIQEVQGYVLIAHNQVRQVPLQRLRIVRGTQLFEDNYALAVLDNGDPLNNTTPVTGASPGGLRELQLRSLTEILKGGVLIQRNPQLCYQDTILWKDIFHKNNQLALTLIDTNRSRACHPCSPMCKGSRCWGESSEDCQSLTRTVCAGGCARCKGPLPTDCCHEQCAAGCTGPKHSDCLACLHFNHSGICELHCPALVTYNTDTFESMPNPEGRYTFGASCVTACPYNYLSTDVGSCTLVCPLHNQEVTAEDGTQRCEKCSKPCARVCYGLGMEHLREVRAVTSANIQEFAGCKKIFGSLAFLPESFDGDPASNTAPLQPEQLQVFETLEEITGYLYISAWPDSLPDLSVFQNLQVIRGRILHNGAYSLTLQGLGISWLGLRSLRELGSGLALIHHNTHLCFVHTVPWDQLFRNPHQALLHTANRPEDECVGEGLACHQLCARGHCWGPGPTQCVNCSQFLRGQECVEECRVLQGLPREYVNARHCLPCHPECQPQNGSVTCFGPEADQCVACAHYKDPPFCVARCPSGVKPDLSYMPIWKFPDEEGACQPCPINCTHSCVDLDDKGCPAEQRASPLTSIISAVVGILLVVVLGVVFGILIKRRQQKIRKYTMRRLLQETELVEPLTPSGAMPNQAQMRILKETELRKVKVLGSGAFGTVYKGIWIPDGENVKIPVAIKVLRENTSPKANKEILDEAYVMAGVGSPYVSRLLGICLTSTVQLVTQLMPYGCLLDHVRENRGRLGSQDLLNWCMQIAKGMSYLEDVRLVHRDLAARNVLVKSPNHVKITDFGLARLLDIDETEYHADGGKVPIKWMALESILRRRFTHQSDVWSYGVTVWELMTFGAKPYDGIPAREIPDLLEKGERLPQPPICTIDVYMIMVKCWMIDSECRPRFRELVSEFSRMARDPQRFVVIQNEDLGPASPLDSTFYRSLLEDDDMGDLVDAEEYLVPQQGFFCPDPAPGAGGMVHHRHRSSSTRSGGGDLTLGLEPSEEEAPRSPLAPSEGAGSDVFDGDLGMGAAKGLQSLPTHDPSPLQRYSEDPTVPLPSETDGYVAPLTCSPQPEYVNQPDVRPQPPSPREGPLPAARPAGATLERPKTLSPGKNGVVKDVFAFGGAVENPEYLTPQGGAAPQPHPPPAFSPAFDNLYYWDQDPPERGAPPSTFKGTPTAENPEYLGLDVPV

[7] = molecular target: Receptor tyrosine-protein kinase erbB-2 (Homo sapiens) (UniProt P04626); conditions: at 1 µM
[8] = molecular target: Receptor tyrosine-protein kinase erbB-4 (Homo sapiens) (UniProt Q15303); conditions: at 0.1 µM
Chain of Receptor tyrosine-protein kinase erbB-4 (Homo sapiens) (Q15303 whole entry): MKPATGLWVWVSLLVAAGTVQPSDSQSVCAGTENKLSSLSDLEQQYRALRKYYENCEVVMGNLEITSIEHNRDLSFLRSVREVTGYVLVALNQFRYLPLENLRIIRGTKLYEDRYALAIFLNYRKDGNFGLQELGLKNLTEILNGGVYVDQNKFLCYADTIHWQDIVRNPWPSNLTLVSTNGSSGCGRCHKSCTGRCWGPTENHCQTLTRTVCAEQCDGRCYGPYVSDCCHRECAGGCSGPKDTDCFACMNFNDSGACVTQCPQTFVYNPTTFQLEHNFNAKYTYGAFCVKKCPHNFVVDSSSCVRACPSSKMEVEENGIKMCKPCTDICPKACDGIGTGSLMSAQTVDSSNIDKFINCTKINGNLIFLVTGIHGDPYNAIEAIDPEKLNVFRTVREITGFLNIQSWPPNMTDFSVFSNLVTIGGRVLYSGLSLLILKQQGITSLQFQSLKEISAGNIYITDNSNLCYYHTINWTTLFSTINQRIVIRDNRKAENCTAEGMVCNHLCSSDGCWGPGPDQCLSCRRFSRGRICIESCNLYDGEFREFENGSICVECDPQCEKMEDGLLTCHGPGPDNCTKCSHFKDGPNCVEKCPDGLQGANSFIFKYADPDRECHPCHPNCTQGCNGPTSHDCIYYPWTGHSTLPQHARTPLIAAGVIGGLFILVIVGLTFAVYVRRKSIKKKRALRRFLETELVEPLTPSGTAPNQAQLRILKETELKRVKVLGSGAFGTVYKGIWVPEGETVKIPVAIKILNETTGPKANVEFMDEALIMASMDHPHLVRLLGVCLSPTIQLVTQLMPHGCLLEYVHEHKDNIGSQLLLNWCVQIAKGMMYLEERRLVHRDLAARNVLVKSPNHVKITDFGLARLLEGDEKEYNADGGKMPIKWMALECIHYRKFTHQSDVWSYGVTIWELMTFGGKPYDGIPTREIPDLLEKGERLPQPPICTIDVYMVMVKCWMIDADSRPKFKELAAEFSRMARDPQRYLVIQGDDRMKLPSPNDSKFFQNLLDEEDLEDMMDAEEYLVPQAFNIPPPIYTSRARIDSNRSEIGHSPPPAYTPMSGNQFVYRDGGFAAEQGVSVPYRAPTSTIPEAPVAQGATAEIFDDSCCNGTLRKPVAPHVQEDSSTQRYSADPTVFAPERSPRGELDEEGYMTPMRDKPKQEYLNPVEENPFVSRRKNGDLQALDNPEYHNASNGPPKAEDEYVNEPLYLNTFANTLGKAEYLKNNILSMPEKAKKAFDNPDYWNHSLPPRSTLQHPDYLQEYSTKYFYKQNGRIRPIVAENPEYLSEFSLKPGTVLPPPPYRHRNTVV

[9] = molecular target: Receptor tyrosine-protein kinase erbB-4 (Homo sapiens) (UniProt Q15303); conditions: at 1 µM
[10] = molecular target: Tyrosine-protein kinase Fer (Homo sapiens) (UniProt P16591); conditions: at 0.1 µM
[11] = molecular target: Tyrosine-protein kinase Fer (Homo sapiens) (UniProt P16591); conditions: at 1 µM
[12] = molecular target: Tyrosine-protein kinase Fes/Fps (Homo sapiens) (UniProt P07332); conditions: at 0.1 µM
Chain of Tyrosine-protein kinase Fes/Fps (Homo sapiens) (P07332 whole entry): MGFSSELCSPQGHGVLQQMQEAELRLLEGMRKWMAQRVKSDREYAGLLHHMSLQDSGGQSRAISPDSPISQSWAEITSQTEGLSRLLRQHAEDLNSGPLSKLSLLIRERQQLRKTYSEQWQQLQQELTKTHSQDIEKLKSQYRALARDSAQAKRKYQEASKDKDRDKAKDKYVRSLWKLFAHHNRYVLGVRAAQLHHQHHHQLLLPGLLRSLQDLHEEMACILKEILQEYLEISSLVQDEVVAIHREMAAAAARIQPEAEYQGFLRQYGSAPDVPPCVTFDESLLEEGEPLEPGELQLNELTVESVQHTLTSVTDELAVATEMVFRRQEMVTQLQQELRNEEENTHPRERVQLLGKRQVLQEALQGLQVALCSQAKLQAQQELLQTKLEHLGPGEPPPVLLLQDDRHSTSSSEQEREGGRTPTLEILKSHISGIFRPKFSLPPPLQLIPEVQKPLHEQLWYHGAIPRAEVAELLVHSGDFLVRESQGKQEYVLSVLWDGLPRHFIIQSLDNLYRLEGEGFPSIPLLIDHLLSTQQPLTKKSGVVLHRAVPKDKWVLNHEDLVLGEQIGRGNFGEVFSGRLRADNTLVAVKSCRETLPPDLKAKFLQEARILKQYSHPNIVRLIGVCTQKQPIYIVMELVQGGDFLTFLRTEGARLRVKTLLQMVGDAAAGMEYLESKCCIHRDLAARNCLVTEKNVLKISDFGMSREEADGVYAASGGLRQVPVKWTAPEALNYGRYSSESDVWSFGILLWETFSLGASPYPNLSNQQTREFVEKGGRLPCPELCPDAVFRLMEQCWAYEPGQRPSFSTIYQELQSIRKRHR

[13] = molecular target: Tyrosine-protein kinase Fes/Fps (Homo sapiens) (UniProt P07332); conditions: at 1 µM
[14] = molecular target: Fibroblast growth factor receptor 1 (Homo sapiens) (UniProt P11362); conditions: at 0.1 µM
Chain of Fibroblast growth factor receptor 1 (Homo sapiens) (P11362 22-822 limits assumed): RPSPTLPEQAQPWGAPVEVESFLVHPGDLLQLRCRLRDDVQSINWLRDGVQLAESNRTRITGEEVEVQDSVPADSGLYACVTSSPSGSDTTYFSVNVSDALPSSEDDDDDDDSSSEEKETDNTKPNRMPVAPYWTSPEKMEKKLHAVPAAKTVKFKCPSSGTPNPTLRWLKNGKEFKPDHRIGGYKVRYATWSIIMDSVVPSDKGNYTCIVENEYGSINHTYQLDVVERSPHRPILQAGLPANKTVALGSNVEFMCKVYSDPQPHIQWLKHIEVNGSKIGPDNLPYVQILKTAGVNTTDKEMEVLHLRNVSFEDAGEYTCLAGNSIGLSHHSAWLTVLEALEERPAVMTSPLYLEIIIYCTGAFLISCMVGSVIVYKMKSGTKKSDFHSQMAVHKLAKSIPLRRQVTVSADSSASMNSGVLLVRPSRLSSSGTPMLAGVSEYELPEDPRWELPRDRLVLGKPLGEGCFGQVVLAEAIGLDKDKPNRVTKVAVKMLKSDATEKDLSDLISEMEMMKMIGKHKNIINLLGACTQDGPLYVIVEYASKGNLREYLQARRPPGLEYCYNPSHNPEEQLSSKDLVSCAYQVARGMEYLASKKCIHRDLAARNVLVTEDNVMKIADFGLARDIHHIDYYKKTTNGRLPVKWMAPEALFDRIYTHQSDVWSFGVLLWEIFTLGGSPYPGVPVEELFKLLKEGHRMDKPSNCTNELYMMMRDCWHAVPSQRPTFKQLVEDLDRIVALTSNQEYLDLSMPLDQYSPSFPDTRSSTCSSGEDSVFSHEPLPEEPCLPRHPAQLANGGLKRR

[15] = molecular target: Fibroblast growth factor receptor 1 (Homo sapiens) (UniProt P11362); conditions: at 1 µM
[16] = molecular target: Fibroblast growth factor receptor 2 (Homo sapiens) (UniProt P21802); conditions: at 0.1 µM
[17] = molecular target: Fibroblast growth factor receptor 2 (Homo sapiens) (UniProt P21802); conditions: at 1 µM
[18] = molecular target: Fibroblast growth factor receptor 3 (Homo sapiens) (UniProt P22607); conditions: at 0.1 µM
Chain of Fibroblast growth factor receptor 3 (Homo sapiens) (P22607 23-806 limits assumed): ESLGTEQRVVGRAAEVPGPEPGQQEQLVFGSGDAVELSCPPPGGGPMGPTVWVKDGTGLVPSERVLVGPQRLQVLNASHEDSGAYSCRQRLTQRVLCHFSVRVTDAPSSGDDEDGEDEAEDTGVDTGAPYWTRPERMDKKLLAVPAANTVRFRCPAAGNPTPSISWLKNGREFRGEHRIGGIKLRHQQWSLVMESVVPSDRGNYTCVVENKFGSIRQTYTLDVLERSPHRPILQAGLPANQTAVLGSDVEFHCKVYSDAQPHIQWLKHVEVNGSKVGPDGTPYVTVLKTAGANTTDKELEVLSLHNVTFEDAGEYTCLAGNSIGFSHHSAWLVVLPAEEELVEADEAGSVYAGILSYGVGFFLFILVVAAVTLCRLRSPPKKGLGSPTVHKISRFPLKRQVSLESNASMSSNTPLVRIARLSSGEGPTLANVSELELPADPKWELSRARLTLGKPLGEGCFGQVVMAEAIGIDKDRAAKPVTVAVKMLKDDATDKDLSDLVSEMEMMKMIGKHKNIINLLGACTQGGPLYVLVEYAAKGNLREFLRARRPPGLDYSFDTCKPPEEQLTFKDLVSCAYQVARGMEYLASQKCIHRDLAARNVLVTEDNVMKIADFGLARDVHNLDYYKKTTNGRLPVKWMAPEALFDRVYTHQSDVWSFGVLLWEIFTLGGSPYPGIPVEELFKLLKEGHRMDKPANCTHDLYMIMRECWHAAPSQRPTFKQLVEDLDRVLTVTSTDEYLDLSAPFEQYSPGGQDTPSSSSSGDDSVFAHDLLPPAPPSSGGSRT

[19] = molecular target: Fibroblast growth factor receptor 3 (Homo sapiens) (UniProt P22607); conditions: at 1 µM
[20] = molecular target: Fibroblast growth factor receptor 4 (Homo sapiens) (UniProt P22455); conditions: at 0.1 µM;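 further: values are mean percent inhibition of FGFR4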

| Compound | inhibition [1] [%] | inhibition [2] [%] | inhibition [3] [%] | inhibition [4] [%] | inhibition [5] [%] | inhibition [6] [%] | inhibition [7] [%] | inhibition [8] [%] | inhibition [9] [%] | inhibition [10] [%] | inhibition [11] [%] | inhibition [12] [%] | inhibition [13] [%] | inhibition [14] [%] | inhibition [15] [%] | inhibition [16] [%] | inhibition [17] [%] | inhibition [18] [%] | inhibition [19] [%] | inhibition [20] [%] |
| --- | --- | --- | --- | --- | --- | --- | --- | --- | --- | --- | --- | --- | --- | --- | --- | --- | --- | --- | --- | --- |
| c1ccc(Nc2ncc(-c3ccccc3)o2)cc1 | 12.9 | 2.14 | 6.32 | 4.58 | 5.49 | 43.6 | 8.36 | 11 | 16 | 3.09 | 0.57 | 3.92 | 4.9 | -1.19 | 8.3 | 6.37 | 10.5 | 7.27 | 6.62 | 2.33 |
| Nc1ccc(C#Cc2cncnc2Nc2ccc(OCc3cccc(F)c3)c(Cl)c2)cc1 | 6.65 | 3.43 | 3.54 | 0.47 | 2.45 | 5.63 | 10.1 | 12.9 | 54.4 | 2.93 | 1.48 | 2.44 | 2.24 | 2.53 | 4.37 | 3.89 | 4.27 | 3.12 | 4.49 | 2.37 |
| NS(=O)(=O)c1ccc(NC=C2C(=O)Nc3ccc4ncsc4c32)cc1 | 26.1 | 5.96 | 2.98 | 4.95 | 12.2 | 1.93 | -0.87 | 17.8 | 11.2 | 5.32 | 27.7 | 12.3 | 17.1 | 13.4 | 41.9 | 31.5 | 63.8 |  | 65 | -2.6 |
| [O-][S+]1CCN(Cc2ccc(-c3ccc4ncnc(Nc5ccc(OCc6ccccc6)c(Cl)c5)c4c3)o2)CC1 | 5.17 | 0.63 | 1.88 | -0.7 | -0.05 | 37.5 | 72.6 | 69.6 | 84.3 | -2.55 | 4.1 | 1.31 | 1.62 | -2.69 | 1.21 | 0.85 | 3.74 | -0.22 | 3.23 | -0.05 |
